FXN GAA850 act = frataxin GAA850 promoter activation. activation, % at 6 µM. HEK293 lucGAA850 FXN promoter luciferase reporter, 24 h; percent of 10 µM SAHA response. AID 540364. 0.56% of 360,000 active;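 active means activation above the average of all compounds screened plus 3 SD, cutoff fixed separately per campaign, cut at about 7.5% in these data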;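 further: 0% = DMSO wells and 100% = 10 µM SAHA wells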
MITF TRPM1 HTS = increases MITF-driven TRPM1 promoter luciferase signal; SK-MEL-5 TRPM1-promoter luciferase, 24 h; % of positive control, neutral wells = 0; activation, % at 12.5 µM; 0.75% of 300,000 active;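 active means mean activation of at least 80% with every replicate also reaching 80%; inconclusive means mean reaches 80% but some replicate falls short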;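 further: 0% = neutral control wells and 100% = parthenolide positive control wells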
esBAF inh = blocks esBAF chromatin remodeling in mouse ES cells; Bmi1-luciferase knock-in reporter, 24 h; 100% = twice the neutral-well signal; reporter increase, % at 12.5 µM; 2% of 350,000 active; in the data active means activation above about 40%; inconclusive means no clear call, values can overlap the other calls;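 further: 0% = median of the plate's neutral control wells and 100% = double that signal; a rise in the Bmi1 reporter signal indicates esBAF inhibition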
C2C12 statin = suppression of simvastatin myotoxicity; C2C12 myotubes + simvastatin, ATP luminescence, 48 h; scaled: DMSO 0, geranylgeraniol control 100; rescue of ATP level, % at 7.49 µM; 0.78% of 330,000 active;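 active means mean ATP rescue above about 67%, or every replicate alone reaching that limit, limit read from the data, passing the limit was not always enough; inconclusive means no clear call, values can overlap the other calls; inactive means mean under the limit and some replicate under it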;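 further: myotubes were challenged with 10 µM simvastatin during compound exposure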
Wnt act = Wnt/beta-catenin pathway activation; Wnt/beta-catenin reporter cell assay, activator, plate reader; activation, % at 9.35 µM; 1.2% of 300,000 active; AID 743398; in the data active means activation above about 30%, passing the limit was not always enough; inconclusive means no clear call, values can overlap the other calls;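 further: 0% = neutral control wells and 100% = positive control wells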
Numbers without * were called inactive; ? = inconclusive; . = not tested or not shown; ! = not active in a repeat. Compounds with a hit are over-represented: about 3.3% of the library has one in this group of screens.

SMILES	FXN GAA850 act	MITF TRPM1 HTS	esBAF inh	C2C12 statin	Wnt act
COc1ccc(Nc2nc(-c3c[nH]c4ccccc34)cs2)cc1	7.5	26.0	.	.	39.9*
Cc1ccc(Oc2cc(-n3nc(C)cc3C)ncn2)cc1	1.8	62.2	47.5*	-0.6	.
Cc1nc(NC(=O)C2CC2)sc1C(=O)Nc1ccccc1Cl	1.3	.	53.1*	-12.4	0.6
N=C(N)c1ccc(OCCCCCOc2ccc(C(=N)N)cc2)cc1	-3.4	-8.9	-11.0	-136.1	-15.0
Nc1ccc(-c2nc3cc([N+](=O)[O-])ccc3o2)cc1	6.2	41.4	0.5	14.1	44.4*
CCOC(=O)CSc1ccc(-c2nc3cc(C)c(C)cc3[nH]2)cn1	-2.0	29.6	-1.4	-8.5	.
COc1ccc(-c2cc(C(=O)Nc3cc(OC)cc(C(=O)Nc4cccc(C(F)(F)F)c4)c3)[nH]n2)cc1	-1.0	9.4	48.0*!	-32.4	-1.8
C/C(=N/OC(=O)C1CC1)c1cc(-c2ccc(Cl)cc2)no1	3.3	89.4*	.	.	7.6
CCOc1ccc(C(=O)COC(=O)c2cccc(-n3cnnn3)c2)cc1	0.5	38.8	73.7*	-4.6	15.5
C[C@H](CO)N1C[C@H](C)[C@H](CN(C)C(=O)C2CCC2)Oc2cc(-c3cncnc3)ccc2S1(=O)=O	.	.	-4.1	2.8	.
COc1ccc(CN(C)C[C@H]2OCCCC[C@@H](C)Oc3ccc(NS(=O)(=O)c4cn(C)cn4)cc3C(=O)N([C@H](C)CO)C[C@H]2C)cc1	.	.	-0.2	.	.
C[C@@H]1CN([C@@H](C)CO)C(=O)c2cccc(NC(=O)C3CCOCC3)c2O[C@@H]1CN(C)S(=O)(=O)c1ccc(Cl)cc1	.	.	0.6	7.5	.
COc1cccc(C(=O)Nc2nnc(-c3ccccc3)s2)c1OC	3.8	56.2	36.0	9.8	45.3*
CCOC(=O)CC(=O)CSc1nc2c(cc1C#N)CCCCCC2	-1.0	.	28.7	6.0	.
CCCC(=O)Nc1ccc2c(c1)C(=O)N(C)[C@@H]1CC[C@H](CC(=O)NCCc3ccncc3)O[C@@H]1CO2	.	.	0.2	-9.3	.
O=C(Nn1c(SCc2cccc([N+](=O)[O-])c2)nc2ccccc2c1=O)c1ccccc1	6.6	24.8	.	.	43.4*
O=C(Nc1sc(-c2ccccc2)cc1C(=O)O)c1ccccc1	3.5	70.7	.	.	34.5*
CC(=O)NCC1CCCN(Cc2cn(-c3ccccc3)nc2-c2ccc3c(c2)OCO3)C1 (stereo not given)	0.2	-2.1	.	.	-2.0
Oc1ccc(-c2csc(NCc3ccco3)n2)cc1	3.7	.	48.8*	-1.0	-2.1
CC(=O)c1ccc(NC(=O)Nc2ccccc2)cc1	1.3	43.1	48.1*	-4.3	.
O=C(CSc1nccn1Cc1ccco1)Nc1ccccc1F	2.9	23.4	14.7	2.7	2.6
C[C@H](CO)N1C[C@H](C)[C@H](CN(C)C(=O)c2cccc(F)c2)Oc2ncc(-c3cccnc3)cc2C1=O	.	.	1.5	13.9	.
Cc1ccc(/C(N)=N/OC(=O)c2ccco2)cc1	1.8	.	-24.9	3.2	?
C[C@@H]1CN([C@H](C)CO)C(=O)c2cc(NC(=O)Nc3cccc4ccccc34)ccc2O[C@@H](C)CCCCO[C@@H]1CN(C)C(=O)NC1CCCCC1	.	.	5.5	74.2*	.
COc1ccc(-c2cnc3c(-c4ccc(F)cc4)cnn3c2N)cc1	6.6	59.5	?	-31.4	43.2*
SMILES	FXN GAA850 act	MITF TRPM1 HTS	esBAF inh	C2C12 statin	Wnt act
C[C@@H]1CN([C@@H](C)CO)C(=O)c2cc(NS(=O)(=O)c3ccc(F)cc3)ccc2O[C@H]1CN(C)Cc1ccc(-c2ccccc2)cc1	.	.	0.0	70.6*	.
Cc1cccc(NC(=O)Nc2ccc(F)cc2)n1	2.9	45.3	?	16.2	11.7
CC1CCC(NC(=O)c2cc3c(s2)CCCC3)CC1 (stereo not given)	2.8	100.3*	?	-15.4	?
O=c1oc(CCCO)cc2ccc(C#Cc3ccsc3)cc12	3.6	121.4*	66.7*	-14.3	46.1*
O=C(N=C1N=C2C=CC=CN2Cc2ccccc21)c1ccc(S(=O)(=O)N2CCCC2)cc1	4.7	102.6*	49.7*	-5.1	44.0*
O=C(CCCc1ccccc1)Nc1ccccc1[N+](=O)[O-]	2.9	43.5	52.6*	0.9	2.0
Cc1ccc2nc(NCc3ccccc3)[nH]c2c1	0.1	11.0	-17.2	-110.4	20.0
COc1ccc(N=c2oc3ccc(OC)cc3cc2-c2nc3ccccc3[nH]2)cc1	-0.4	0.5	60.3*	-7.0	.
O=S(=O)(N[C@@H]1CC[C@@H](CCn2cc(C3CC3)nn2)O[C@H]1CO)c1ccc(Cl)cc1	.	.	-3.3	2.4	.
c1ccc(-c2cc3nc(NCc4cccs4)ccn3n2)cc1	4.0	.	66.8*	-0.2	5.5
CCCC(=O)Nc1ccc2c(c1)OC[C@H](C)N(Cc1nccs1)C[C@@H](C)[C@H](OC)CN(C)C2=O	.	.	-2.2	7.6	.
C[C@H](CO)N1C[C@H](C)[C@H](CN(C)C(=O)Nc2ccc3c(c2)OCO3)Oc2ncc(C#CCN(C)C)cc2C1=O	.	.	-2.4	3.6	.
COc1cccc(OCc2cc(C(=O)N(C)C3CCOCC3)no2)c1	2.5	11.9	.	.	-1.0
O=C(Nc1ccccc1)C1=C[C@H](c2ccccc2)C[C@H](OCCCCO)O1	-0.6	67.7	51.1*	0.2	33.0*
CCS(=O)(=O)N[C@H]1C=C[C@@H](CC(=O)NCc2ccc(Cl)cc2)O[C@@H]1CO	.	.	3.5	-2.7	.
C[C@@H]1CN([C@H](C)CO)S(=O)(=O)c2ccc(C#CC3CCCC3)cc2O[C@@H]1CN(C)C(=O)c1cccc(F)c1	.	.	.	-28.3	.
COc1ccc2cc(-c3ccsc3)ncc2c1	6.6	-58.8	28.9	-15.9	41.2*
Cc1noc(C)c1NC(=O)N(C)C[C@H]1Oc2ncc(/C=C/c3ccccc3)cc2C(=O)N([C@@H](C)CO)C[C@@H]1C	.	.	-0.1	3.1	.
Cc1ccccc1/C=N/Nc1nc2ccccc2[nH]1	6.2	34.5	.	.	8.4
NC(=O)c1c(NC(=O)c2ccc(F)cc2Cl)sc2c1CCC2	5.3	59.8	49.3*	-8.6	9.7
O=C(COc1cccc2cccnc12)Nc1nccs1	-0.4	.	28.9	-2.0	53.3*
CCN(CC)c1ccc(/C=C2\SC(=O)N(C(C)C)C2=O)o1	14.1*	.	15.8	36.0	.
C[C@@H]1CCCCO[C@@H](CN(C)Cc2ccc(C(=O)O)cc2)[C@H](C)CN([C@H](C)CO)C(=O)c2cc(NS(=O)(=O)c3cn(C)cn3)ccc2O1	.	.	-4.6	.	.
CCC(C)c1ccc(NC(=O)C2CCCN(c3ncccn3)C2)cc1 (stereo not given)	-3.1	.	48.3*	-12.5	.
O=C(Nc1ccccc1)Nc1ccc2c(c1)CCC2	6.7	73.1	49.2*	-12.3	0.7
Cc1cccnc1NC(=S)NCCc1ccccc1	3.6	?	?	8.5	39.6*
CCCC(=O)Nc1ccc2c(c1)C(=O)N(C)C[C@@H](OC)[C@@H](C)CN(Cc1ccncc1)[C@@H](C)CO2	.	.	-4.2	0.2	.
CCCCNC(=S)Nc1ccc(-c2nc3ccc(C)cc3s2)cc1	7.1	33.4	21.2	-25.9	13.0

Screens from PubChem BioAssay.
